Inhibition data for 40 molecules are collected here from ChEMBL document CHEMBL3433997, “St. Jude Leishmania screening dataset” (2016).

Molecules are shown by their SMILES.

Chain of Solute carrier family 2, facilitated glucose transporter member 1 (Homo sapiens) (P11166 whole entry): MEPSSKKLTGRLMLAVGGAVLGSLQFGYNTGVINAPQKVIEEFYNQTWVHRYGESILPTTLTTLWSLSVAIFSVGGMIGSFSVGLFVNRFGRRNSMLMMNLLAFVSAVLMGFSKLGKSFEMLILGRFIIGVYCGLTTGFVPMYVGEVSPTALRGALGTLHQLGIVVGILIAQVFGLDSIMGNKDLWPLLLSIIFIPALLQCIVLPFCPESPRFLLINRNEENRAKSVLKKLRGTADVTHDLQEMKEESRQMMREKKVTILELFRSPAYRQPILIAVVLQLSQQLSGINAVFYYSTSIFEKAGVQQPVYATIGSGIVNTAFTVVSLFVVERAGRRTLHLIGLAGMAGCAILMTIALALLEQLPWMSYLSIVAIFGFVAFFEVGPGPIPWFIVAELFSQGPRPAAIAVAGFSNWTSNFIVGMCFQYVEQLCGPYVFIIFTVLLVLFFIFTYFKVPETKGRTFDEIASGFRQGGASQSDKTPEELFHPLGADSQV

One test concerns the target Solute carrier family 2, facilitated glucose transporter member 1 (Homo sapiens) (UniProt P11166). Nature of the test: ST_JUDE_LEISH: Cytotoxicity at 2uM final concentration against transgenic Leishmania Mexicana promastigotes LmGLUT1 that are glucose transport deficient and complemented with the human glucose transporter GLUT1. Activity is measured by DNA content using SYBR green in vitro. The format is functional.
Take `CC[C@H]1CN(Cc2cccc(O)c2)CC[C@H]1CCCc1ccnc2ccc(O)cc12`: the inhibition (in general, the drop in the measured response relative to a control, in per cent) was 4.31%.
For the molecule `CCOc1ccc(NC(=O)c2ccc(NCCCN3CC(C)CC(C)C3)c([N+](=O)[O-])c2)cc1` (stereo unspecified), the inhibition came out at 2.9%.
On to `O=C(CCc1c[nH]cn1)Nc1cccc(-c2cccc(-c3nc4ccccc4[nH]3)c2)c1`, for which the inhibition stood at 14.3%.
On the same count and under the same terms, as for `CCOC(=O)c1nc(-c2cccnc2)[nH]c1NC(=S)NCc1ccccc1`, the figure is 1.58%.
For the molecule `COc1cc(Cc2cnc(N)nc2N)ccc1OCc1ccc(NC(C)=O)cc1`, the inhibition amounted to 1.71%.
Regarding `CCN(CC)S(=O)(=O)c1cc(-c2ccc(=O)n(CC(=O)c3ccc(C)cc3)n2)ccc1C`, the inhibition turned out to be 4.68%.
Still for that read-out and setting: to `CCOC(=O)NOC(C(=O)O)c1ccccc1` (stereo unspecified) belongs 2.01%.
Take `COCc1cc(C)nc2sc(C(=O)Nc3cc(C(C)(C)C)ccc3O)c(N)c12`: the inhibition stood at 3.32%.
As to `O=C(c1cccc(-c2noc(C(F)(F)F)n2)c1)N1CCN(c2nsc3ccccc23)CC1`, the inhibition is -0.16%.
For the molecule `CCCCCCOc1ccc(C(=O)NCCCC2CCN(CCCCCNC(=O)C=Cc3ccc(Cl)c(Cl)c3)CC2)cc1`, the inhibition was 2.75%.

The target in the next test is Hexose transporter 1 (Plasmodium falciparum) (UniProt O97467). The test is described as follows: ST_JUDE_LEISH: Cytotoxicity at 2uM final concentration against transgenic Leishmania Mexicana promastigotes LmPfHT that are glucose transport deficient and complemented with the Plasmodium falciparum hexose transporter. Activity is measured by DNA content using SYBR green in vitro. The format is functional.
`COc1ccc(-c2ncnc(C(F)(F)F)c2-c2ccc(Cl)cc2)c(O)c1`: the inhibition came out at 3.07%.
Still for that read-out and setting: to `CCc1ccc(S(=O)(=O)Nc2ccc(CCN3CCC(N4CCCCC4)CC3)cc2)cc1` belongs 14.9%; to `CCCc1cc(OC)c(CC2c3cc(O)c(Cl)cc3C(c3ccccc3)CN2C)cc1OC` (stereo unspecified), 1.11%.
On to `O=C(Nc1ccc(-c2nc3ccccc3[nH]2)cc1)c1ccc(S(=O)(=O)N2CCCCCC2)cc1`, for which the inhibition was 2.45%.
`COc1ccc(Nc2nccc(N3CCC(NC(=O)C(C)c4ccc(Cl)cc4)CC3)n2)cc1` (stereo unspecified): the inhibition came to 0.07%.
`CCCCCCn1c(Sc2ccc(C#N)c([N+](=O)[O-])c2)nnc1-c1cc(OC)cc(OC)c1`: the inhibition amounted to 6.04%.
With `CCCCN1C(=N)NC(c2ccccc2)(c2ccccc2)C1=O`, the inhibition was 3.94%.
The same measure, in the same setting: as for `Cc1[nH]c(C)c(-c2ccc(-c3cc(C(F)(F)F)cc(C(F)(F)F)c3)nc2)c(=O)c1Br`, the figure is 5.44%.
For the molecule `O=C(Nc1cc(Cl)c(Cl)cc1NC(=O)c1cccc(-c2ccccc2)c1O)c1cccc(-c2ccccc2)c1O`, the inhibition was 0.97%.
As for `COc1cc(Cc2cnc(N)nc2N)c2ccsc2c1OC`, the inhibition turned out to be 3.31%.
For `COc1ccccc1OCCN(CC(O)COc1cccc2[nH]c3ccccc3c12)CC(O)COc1cccc2[nH]c3ccccc3c12` (stereo unspecified), the inhibition amounted to 2.43%.
Regarding `CC(C)NCc1ccc(-c2ccc(-c3nc4cc(C(F)(F)F)ccc4[nH]3)s2)cc1`, the inhibition is 17.8%.
Take `O=[N+]([O-])c1nc(Br)n(Cc2ccc(Cl)cc2)n1`: the inhibition is 3.81%.
For `CC(C)(C)c1ccc(S(=O)(=O)Nc2ccccc2N2CCOCC2)cc1`, the inhibition amounted to 4.11%.
For the molecule `Cc1nc(O)c2c(ccc3ccc(CN(C)c4ccc(C(=O)N[C@@H](CCC(=O)O)C(=O)O)cc4)cc32)n1`, the inhibition is -0.69%.
In the case of `Cc1cc(=O)c(-c2ccc(OCCSc3ccc(C(F)(F)F)cn3)cc2)c(C)[nH]1`, the inhibition was found to be 5.13%.
`NC(=O)c1cnc2cc(-c3ccncc3)cc(Nc3ccc(NC(=O)C4CCCCC4)cc3)c2c1`: the inhibition stood at 2.89%.
As for `O=c1ccc(-c2nc3cc(Cl)c(Cl)cc3n2Cc2ccc(Cl)cc2Cl)c[nH]1`, the inhibition was -0.54%.
Consider `Cc1ccccc1C1CCN(C2CCC(NC(=O)/C=C/c3ccc(C(F)(F)F)cc3F)CC2)CC1` (stereo unspecified), for which the inhibition is 0.43%.
Take `O=C(NC1CCC(N2CCC(c3nc4ccccc4s3)CC2)CC1)c1cc2ccccc2[nH]1` (stereo unspecified): the inhibition is -2.33%.
Regarding `CCCC1N=C(N)N=C(N)N1c1ccc(C)cc1` (stereo unspecified), the inhibition was found to be 2.51%.
`O=[N+]([O-])c1ccc(C2=NN(S(=O)(=O)c3c(Cl)cc(Cl)cc3Cl)CCCC2)cc1`: the inhibition was found to be 0.56%.
Turning to `FC(F)(F)c1ccc2[nH]ccc(=NN=Cc3ccccc3)c2c1`, the inhibition was -0.56%.
Regarding `CC(C)(C)OC(=O)C1CCCN(Cc2ccc(-c3cccc(-c4nc5ccccc5[nH]4)c3)cc2)C1` (stereo unspecified), the inhibition came to 3.25%.
Turning to `C=CCOC(=O)N1CCC(CNCc2cccc(-c3cccc(-c4nc5cc(F)ccc5[nH]4)c3)c2)C1` (stereo unspecified), the inhibition is 0.9%.
Consider `Cc1onc(-c2ccccc2)c1-c1nc(NCc2ccccc2Cl)no1`, for which the inhibition is 2.64%.
In the case of `O=C(Nc1ccc(I)cc1)Nc1ccc(Cn2ncc(N3CCCNCC3)c(Cl)c2=O)cc1`, the inhibition is -3.01%.
In the case of `O=C(NCC1CCN(CCN2CCC(c3cn(CCO)c4ccccc34)CC2)CC1)c1ccc(-c2ccc(C(F)(F)F)cc2)cc1`, the inhibition was 5.41%.
In the case of `COCCCNC(=O)C1CCN(C(c2ccc(Cl)cc2)c2ccc(Cl)cc2)CC1`, the inhibition turned out to be 3.44%.
As for `COc1ccc(C(=O)CCC(=O)N(CCC2CCCN2C)Cc2ccc(-c3ccc(CNCCc4ccc(S(C)(=O)=O)cc4)cn3)cc2)cc1F` (stereo unspecified), the inhibition was found to be 9.98%.
Still for that read-out and setting: as for `CC[C@H]1CN(Cc2cccc(O)c2)CC[C@H]1CCCc1ccnc2ccc(O)cc12`, the figure is 4.23%.
